For assay [1], the target named is Tyrosine-protein kinase SYK (Homo sapiens) (UniProt P43405). The note with it: at 10 µM.
Assay [2] addresses T1, Mitogen-activated protein kinase kinase kinase 7 (Homo sapiens) (UniProt O43318).
T1 sequence (whole entry): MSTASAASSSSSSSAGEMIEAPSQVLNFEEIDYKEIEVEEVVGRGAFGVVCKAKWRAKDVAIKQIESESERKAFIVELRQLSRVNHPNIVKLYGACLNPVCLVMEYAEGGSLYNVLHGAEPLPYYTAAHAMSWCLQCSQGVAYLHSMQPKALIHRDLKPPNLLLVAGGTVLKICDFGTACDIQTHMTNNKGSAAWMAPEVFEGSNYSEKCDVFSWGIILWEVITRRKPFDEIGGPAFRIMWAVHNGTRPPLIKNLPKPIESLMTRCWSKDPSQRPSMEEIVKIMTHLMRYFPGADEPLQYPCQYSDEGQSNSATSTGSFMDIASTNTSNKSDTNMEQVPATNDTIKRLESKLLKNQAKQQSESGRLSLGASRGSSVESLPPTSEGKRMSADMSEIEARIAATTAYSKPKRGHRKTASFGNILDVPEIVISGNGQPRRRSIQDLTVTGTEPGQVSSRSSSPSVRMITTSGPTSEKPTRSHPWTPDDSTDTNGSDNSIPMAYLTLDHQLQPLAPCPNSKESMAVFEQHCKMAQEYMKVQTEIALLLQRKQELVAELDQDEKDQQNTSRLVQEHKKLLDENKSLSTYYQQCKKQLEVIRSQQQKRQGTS
The note with it: at 1 µM.

For assay [3], the target named is T1, Mitogen-activated protein kinase kinase kinase 7 (Homo sapiens). The note with it: at 10 µM.
Assay [4] deals with T2, Serine/threonine-protein kinase TAO1 (Homo sapiens) (UniProt Q7L7X3).
T2 sequence (whole entry): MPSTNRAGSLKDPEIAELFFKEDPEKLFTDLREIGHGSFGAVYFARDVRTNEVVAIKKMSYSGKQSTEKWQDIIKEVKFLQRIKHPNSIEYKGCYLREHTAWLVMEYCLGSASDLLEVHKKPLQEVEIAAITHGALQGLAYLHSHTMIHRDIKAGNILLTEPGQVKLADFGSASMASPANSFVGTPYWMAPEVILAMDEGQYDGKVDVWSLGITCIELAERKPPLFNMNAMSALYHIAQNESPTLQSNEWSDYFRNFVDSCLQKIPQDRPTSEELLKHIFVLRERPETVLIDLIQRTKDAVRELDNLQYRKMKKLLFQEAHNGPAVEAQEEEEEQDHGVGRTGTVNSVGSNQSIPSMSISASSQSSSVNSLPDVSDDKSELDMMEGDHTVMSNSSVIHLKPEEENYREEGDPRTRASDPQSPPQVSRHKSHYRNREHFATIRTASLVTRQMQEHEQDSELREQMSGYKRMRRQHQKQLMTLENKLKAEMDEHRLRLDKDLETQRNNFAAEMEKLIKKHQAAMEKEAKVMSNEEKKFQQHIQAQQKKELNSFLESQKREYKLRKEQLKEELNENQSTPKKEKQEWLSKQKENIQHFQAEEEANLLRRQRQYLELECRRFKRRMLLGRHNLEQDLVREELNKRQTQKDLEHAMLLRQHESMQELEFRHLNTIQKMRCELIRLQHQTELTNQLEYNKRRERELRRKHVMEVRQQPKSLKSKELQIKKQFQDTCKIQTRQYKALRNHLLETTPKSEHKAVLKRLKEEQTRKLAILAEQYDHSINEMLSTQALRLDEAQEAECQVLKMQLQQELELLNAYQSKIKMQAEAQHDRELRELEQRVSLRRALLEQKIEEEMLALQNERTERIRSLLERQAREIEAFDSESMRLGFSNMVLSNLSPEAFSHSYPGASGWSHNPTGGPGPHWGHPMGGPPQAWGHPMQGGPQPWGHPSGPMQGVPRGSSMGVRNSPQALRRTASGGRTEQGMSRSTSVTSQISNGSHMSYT
Conditions: at 10 µM.

The target in assay [5] is T3, Serine/threonine-protein kinase TBK1 (Homo sapiens) (UniProt Q9UHD2).
T3 sequence (whole entry): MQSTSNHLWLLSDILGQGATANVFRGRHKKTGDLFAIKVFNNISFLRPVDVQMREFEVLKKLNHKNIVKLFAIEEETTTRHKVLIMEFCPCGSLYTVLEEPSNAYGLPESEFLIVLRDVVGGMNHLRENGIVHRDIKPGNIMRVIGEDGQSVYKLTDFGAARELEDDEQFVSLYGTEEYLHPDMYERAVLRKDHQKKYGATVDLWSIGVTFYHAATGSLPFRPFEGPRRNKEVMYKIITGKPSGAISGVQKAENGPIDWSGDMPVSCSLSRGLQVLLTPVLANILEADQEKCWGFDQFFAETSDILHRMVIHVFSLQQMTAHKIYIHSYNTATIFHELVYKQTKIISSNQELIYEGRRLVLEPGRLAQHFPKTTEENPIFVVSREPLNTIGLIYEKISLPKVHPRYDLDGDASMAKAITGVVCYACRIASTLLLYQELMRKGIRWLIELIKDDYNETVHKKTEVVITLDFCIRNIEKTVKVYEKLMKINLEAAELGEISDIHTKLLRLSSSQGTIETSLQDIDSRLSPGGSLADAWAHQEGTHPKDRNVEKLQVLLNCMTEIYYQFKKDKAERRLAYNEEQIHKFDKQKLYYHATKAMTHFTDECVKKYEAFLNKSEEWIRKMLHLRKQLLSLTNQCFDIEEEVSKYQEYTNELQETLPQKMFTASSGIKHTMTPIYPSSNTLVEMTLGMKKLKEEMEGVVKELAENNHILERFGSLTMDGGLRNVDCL
The note with it: at 1 µM.

Assay [6] has as its target T3, Serine/threonine-protein kinase TBK1 (Homo sapiens). The note with it: at 10 µM.
The target in assay [7] is T4, Inhibitor of nuclear factor kappa-B kinase subunit beta (Homo sapiens) (UniProt O14920).
T4 sequence (whole entry): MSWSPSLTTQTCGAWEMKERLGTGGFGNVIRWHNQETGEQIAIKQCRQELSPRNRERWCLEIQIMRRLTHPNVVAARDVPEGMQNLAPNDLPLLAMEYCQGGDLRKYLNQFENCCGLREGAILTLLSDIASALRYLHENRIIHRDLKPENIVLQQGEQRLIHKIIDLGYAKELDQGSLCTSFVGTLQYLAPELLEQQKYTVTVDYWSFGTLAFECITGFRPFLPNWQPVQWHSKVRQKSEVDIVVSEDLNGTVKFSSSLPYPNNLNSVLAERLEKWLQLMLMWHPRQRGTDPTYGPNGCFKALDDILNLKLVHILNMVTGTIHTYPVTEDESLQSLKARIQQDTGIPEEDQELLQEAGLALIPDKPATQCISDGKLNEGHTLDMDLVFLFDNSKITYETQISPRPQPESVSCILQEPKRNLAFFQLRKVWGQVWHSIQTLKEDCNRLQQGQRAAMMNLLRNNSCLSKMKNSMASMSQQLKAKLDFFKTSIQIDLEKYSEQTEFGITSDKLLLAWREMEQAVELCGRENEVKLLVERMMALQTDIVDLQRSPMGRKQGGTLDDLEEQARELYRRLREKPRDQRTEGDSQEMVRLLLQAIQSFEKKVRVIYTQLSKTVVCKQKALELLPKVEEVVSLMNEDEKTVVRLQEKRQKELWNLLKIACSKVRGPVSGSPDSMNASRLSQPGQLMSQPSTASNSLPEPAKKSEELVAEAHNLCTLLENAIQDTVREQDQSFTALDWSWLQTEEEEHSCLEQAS
The note with it: at 1 µM.

The target in assay [8] is T4, Inhibitor of nuclear factor kappa-B kinase subunit beta (Homo sapiens). The note with it: at 10 µM.

Among the data in ChEMBL document CHEMBL2218924, “A broad activity screen in support of a chemogenomic map for kinase signalling research and drug discovery” (Biochem J, 2013) are residual activity values, retold here.

Turning to `COc1cc2ncc(-c3ccccc3)nc2cc1OC`, the residual activity came to 100% in assay [1]; 98% in assay [2]; 82% in assay [3]; 91% in assay [4]; 91% in assay [5]; 76% in assay [6]. The residual activity in assay [7] and in assay [8] was 95% in each case.
